The results in this text go back to article PMC7862700, “An all-to-all approach to the identification of sequence-specific readers for epigenetic DNA modifications on cytosine”.

Common to all, as to test: DAPPL (digital affinity profiling via proximity ligation, sequencing); 10 mM Tris-HCl pH 7.5, 50 mM NaCl, 1 mM DTT, 4% glycerol, room temperature, 30 min; GST-TFs on glutathione beads, 16-mer random dsDNA library, 0.1% formaldehyde crosslink after washing; high values mean tight binding
Common to all, as to conditions: protein: recombinant; tags: N-terminal GST; dsDNA, one strand shown

One experiment deals with T1, FLI1 (Homo sapiens, UniProt Q01543 1-452).
T1 sequence: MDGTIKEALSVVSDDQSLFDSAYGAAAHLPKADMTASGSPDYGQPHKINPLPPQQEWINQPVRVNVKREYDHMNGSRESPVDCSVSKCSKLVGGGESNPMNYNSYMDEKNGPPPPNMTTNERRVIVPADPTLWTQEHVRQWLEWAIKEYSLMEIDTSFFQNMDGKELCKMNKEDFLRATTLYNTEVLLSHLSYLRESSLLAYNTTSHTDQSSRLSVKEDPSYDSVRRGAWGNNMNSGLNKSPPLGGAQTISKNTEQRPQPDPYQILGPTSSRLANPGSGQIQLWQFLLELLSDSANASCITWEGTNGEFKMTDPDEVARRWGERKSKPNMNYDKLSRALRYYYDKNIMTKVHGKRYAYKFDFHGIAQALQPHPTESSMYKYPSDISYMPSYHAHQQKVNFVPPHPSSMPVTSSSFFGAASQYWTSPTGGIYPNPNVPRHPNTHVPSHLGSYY
In short, it runs like this: (§1)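 Binding signal is each hexamer's read frequency for a factor divided by its frequency in the tag-only sample. The factors were GST-fused human transcription factors from yeast, captured on glutathione beads, DNA-barcoded and pooled with that sample. Pools were incubated with 200 nmole of a random double-stranded 16-mer DNA library in Tris/NaCl/DTT/glycerol buffer at room temperature for 30 min, then washed, crosslinked with 0.1% formaldehyde, proximity-ligated with BsaI/T4 ligase (1 h, 37 °C), PCR-amplified and sequenced on an Illumina NextSeq500.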

For a further experiment, the target named is T2, ELK1 (Homo sapiens, UniProt P19419 1-428).
T2 sequence: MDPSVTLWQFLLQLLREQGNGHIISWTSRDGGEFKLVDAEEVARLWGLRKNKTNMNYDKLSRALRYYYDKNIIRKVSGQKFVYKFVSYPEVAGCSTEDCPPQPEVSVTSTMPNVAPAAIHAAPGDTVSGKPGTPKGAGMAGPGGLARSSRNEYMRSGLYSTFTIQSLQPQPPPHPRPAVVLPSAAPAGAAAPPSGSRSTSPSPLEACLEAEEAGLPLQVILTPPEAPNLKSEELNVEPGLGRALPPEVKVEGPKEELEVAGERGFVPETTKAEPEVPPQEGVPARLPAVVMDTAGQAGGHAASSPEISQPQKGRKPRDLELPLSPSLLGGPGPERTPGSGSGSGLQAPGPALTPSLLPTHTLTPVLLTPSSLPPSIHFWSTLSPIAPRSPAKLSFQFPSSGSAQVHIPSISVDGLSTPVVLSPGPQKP
The gist of the method:
as §1

Another experiment deals with T3, GABPA (Homo sapiens, UniProt Q06546 1-454).
T3 sequence: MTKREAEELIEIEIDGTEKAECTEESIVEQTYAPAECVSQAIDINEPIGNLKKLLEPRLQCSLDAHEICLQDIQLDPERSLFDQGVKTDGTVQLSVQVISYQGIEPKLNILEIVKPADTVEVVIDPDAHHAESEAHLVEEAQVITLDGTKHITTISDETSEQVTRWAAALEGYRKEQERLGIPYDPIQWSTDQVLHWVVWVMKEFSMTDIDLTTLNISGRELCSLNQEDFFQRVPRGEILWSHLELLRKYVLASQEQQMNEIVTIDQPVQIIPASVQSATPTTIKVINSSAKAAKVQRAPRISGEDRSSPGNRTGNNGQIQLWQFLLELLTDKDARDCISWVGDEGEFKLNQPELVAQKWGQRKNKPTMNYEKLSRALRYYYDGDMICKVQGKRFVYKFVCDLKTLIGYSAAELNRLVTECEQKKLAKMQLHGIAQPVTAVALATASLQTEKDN
The gist of the method: as §1

Another experiment addresses T4, ERG (Homo sapiens, UniProt P11308 1-479).
T4 sequence: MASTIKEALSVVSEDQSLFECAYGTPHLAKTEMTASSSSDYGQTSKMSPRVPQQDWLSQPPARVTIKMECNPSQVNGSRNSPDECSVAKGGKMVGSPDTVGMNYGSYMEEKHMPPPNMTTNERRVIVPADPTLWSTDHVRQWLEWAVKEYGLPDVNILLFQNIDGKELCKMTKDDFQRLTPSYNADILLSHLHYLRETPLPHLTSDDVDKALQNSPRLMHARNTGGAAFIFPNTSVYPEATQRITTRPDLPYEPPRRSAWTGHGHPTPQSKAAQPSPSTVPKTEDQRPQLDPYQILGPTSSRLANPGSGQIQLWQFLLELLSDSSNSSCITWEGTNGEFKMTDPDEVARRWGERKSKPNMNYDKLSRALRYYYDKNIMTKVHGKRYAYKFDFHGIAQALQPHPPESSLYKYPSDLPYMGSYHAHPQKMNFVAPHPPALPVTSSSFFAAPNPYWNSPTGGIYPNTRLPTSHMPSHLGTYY
In short, it runs like this:
as §1

The target in a further experiment is ELF1 (Homo sapiens, UniProt P32519 1-619). In short, it runs like this: as §1
Chain of ELF1 (P32519 whole entry): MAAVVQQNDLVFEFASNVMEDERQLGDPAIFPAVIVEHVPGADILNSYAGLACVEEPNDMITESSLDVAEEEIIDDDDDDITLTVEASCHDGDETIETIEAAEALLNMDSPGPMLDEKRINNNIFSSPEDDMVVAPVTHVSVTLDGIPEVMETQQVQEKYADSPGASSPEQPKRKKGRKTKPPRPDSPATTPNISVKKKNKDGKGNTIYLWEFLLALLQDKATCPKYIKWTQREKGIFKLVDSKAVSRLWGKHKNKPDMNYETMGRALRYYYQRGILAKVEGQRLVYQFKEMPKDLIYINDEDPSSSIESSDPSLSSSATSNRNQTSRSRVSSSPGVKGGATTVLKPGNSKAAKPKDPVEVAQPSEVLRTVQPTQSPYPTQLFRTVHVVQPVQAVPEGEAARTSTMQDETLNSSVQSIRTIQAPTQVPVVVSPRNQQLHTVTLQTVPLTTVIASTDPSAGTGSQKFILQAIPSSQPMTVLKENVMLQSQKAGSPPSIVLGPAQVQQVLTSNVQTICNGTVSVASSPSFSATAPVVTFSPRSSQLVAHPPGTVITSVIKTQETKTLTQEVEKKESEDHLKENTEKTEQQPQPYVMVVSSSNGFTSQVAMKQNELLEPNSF
In a further experiment the target is T5, EHF (Homo sapiens, UniProt Q9NZC4 1-300).
T5 sequence: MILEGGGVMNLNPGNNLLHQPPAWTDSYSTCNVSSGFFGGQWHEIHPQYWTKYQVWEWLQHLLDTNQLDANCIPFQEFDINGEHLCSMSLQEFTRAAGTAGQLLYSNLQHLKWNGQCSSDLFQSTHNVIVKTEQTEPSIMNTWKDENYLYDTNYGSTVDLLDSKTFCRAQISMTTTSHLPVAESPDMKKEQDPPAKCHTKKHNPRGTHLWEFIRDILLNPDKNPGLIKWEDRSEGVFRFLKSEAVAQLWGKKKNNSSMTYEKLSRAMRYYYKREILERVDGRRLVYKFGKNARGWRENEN
In short, it runs like this: as §1

Another experiment deals with SPI1 (Homo sapiens, UniProt P17947 1-270). In short, it runs like this: as §1
A further experiment has as its target SPIB (Homo sapiens, UniProt Q01892 1-262). In short, it runs like this:
as §1

The target in the next experiment is T6, ELK3 (Homo sapiens, UniProt P41970 1-407).
T6 sequence: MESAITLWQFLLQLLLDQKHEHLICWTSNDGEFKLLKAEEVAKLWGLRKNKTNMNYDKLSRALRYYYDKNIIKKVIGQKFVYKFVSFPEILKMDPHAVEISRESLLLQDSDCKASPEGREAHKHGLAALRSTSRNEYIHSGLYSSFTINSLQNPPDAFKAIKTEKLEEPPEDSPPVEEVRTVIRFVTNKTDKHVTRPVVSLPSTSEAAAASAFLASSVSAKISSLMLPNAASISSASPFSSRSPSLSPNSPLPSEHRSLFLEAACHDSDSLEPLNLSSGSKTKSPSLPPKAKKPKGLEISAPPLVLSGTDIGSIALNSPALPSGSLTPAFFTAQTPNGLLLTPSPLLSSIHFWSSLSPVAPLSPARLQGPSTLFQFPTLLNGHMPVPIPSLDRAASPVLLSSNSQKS
In short, it runs like this:
as §1

Chain of SPIB (Q01892 whole entry): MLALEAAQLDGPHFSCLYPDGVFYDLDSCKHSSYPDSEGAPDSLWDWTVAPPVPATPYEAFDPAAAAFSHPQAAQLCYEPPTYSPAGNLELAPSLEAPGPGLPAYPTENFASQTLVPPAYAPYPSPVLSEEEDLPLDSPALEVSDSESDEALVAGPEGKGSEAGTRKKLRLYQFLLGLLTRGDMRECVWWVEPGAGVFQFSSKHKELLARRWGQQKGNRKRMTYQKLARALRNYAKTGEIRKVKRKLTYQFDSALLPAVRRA

Consider TAGATG, for which the binding signal was 1.28 fold enrichment (6-mer frequency, TF over GST control) with FLI1; 1.29 fold enrichment (6-mer frequency, TF over GST control) with ELK1; 1.27 fold enrichment (6-mer frequency, TF over GST control) with GABPA; 1.27 fold enrichment (6-mer frequency, TF over GST control) with ERG; 1.29 fold enrichment (6-mer frequency, TF over GST control) with ELF1; 1.26 fold enrichment (6-mer frequency, TF over GST control) with EHF. Besides, the binding signal with SPI1 is 1.3 fold enrichment (6-mer frequency, TF over GST control); in the experiment with SPIB, 1.24 fold enrichment (6-mer frequency, TF over GST control); with ELK3 it was 1.31 fold enrichment (6-mer frequency, TF over GST control).
As for ACGTTC, the binding signal is 1.31 fold enrichment (6-mer frequency, TF over GST control) with FLI1; 1.45 fold enrichment (6-mer frequency, TF over GST control) with ELK1; 1.33 fold enrichment (6-mer frequency, TF over GST control) in the experiment with GABPA; 1.39 fold enrichment (6-mer frequency, TF over GST control) in the experiment with ERG; 1.4 fold enrichment (6-mer frequency, TF over GST control) with ELF1; 1.3 fold enrichment (6-mer frequency, TF over GST control) in the experiment with EHF. The binding signal with SPI1 was 1.29 fold enrichment (6-mer frequency, TF over GST control); in the experiment with SPIB it was 1.37 fold enrichment (6-mer frequency, TF over GST control); with ELK3, 1.38 fold enrichment (6-mer frequency, TF over GST control).
TTTCCC: the binding signal with FLI1 was 1.65 fold enrichment (6-mer frequency, TF over GST control); with ELK1, 1.69 fold enrichment (6-mer frequency, TF over GST control); with GABPA, 1.76 fold enrichment (6-mer frequency, TF over GST control); with ERG, 1.88 fold enrichment (6-mer frequency, TF over GST control); with ELF1, 1.61 fold enrichment (6-mer frequency, TF over GST control); with EHF it was 1.69 fold enrichment (6-mer frequency, TF over GST control). In addition, the binding signal in the experiment with SPI1 is 1.69 fold enrichment (6-mer frequency, TF over GST control); in the experiment with SPIB it was 1.81 fold enrichment (6-mer frequency, TF over GST control); with ELK3, 1.75 fold enrichment (6-mer frequency, TF over GST control).
Consider CACGTA, for which the binding signal with FLI1 is 1.1 fold enrichment (6-mer frequency, TF over GST control); with ELK1 it was 1.18 fold enrichment (6-mer frequency, TF over GST control); in the experiment with GABPA, 1.23 fold enrichment (6-mer frequency, TF over GST control); with ERG it was 1.1 fold enrichment (6-mer frequency, TF over GST control); with ELF1, 1.13 fold enrichment (6-mer frequency, TF over GST control); with EHF, 1.11 fold enrichment (6-mer frequency, TF over GST control). The binding signal with SPI1 was 1.12 fold enrichment (6-mer frequency, TF over GST control); with SPIB it was 1.17 fold enrichment (6-mer frequency, TF over GST control); in the experiment with ELK3 it was 1.12 fold enrichment (6-mer frequency, TF over GST control).
For CAATCT, the binding signal was 1.24 fold enrichment (6-mer frequency, TF over GST control) with FLI1; 1.18 fold enrichment (6-mer frequency, TF over GST control) with ELK1; 1.18 fold enrichment (6-mer frequency, TF over GST control) with GABPA; 1.13 fold enrichment (6-mer frequency, TF over GST control) with ERG; 1.22 fold enrichment (6-mer frequency, TF over GST control) with ELF1; 1.17 fold enrichment (6-mer frequency, TF over GST control) with EHF. For the same sequence, the binding signal in the experiment with SPI1 was 1.26 fold enrichment (6-mer frequency, TF over GST control); with SPIB it was 1.23 fold enrichment (6-mer frequency, TF over GST control); with ELK3 it was 1.14 fold enrichment (6-mer frequency, TF over GST control).
For the sequence TTCGTA, the binding signal in the experiment with FLI1 is 1.32 fold enrichment (6-mer frequency, TF over GST control); with ELK1 it was 1.44 fold enrichment (6-mer frequency, TF over GST control); in the experiment with GABPA, 1.29 fold enrichment (6-mer frequency, TF over GST control); in the experiment with ERG, 1.38 fold enrichment (6-mer frequency, TF over GST control); with ELF1, 1.35 fold enrichment (6-mer frequency, TF over GST control); in the experiment with EHF it was 1.34 fold enrichment (6-mer frequency, TF over GST control). Moreover, the binding signal with SPI1 was 1.24 fold enrichment (6-mer frequency, TF over GST control); with SPIB, 1.35 fold enrichment (6-mer frequency, TF over GST control); with ELK3 it was 1.41 fold enrichment (6-mer frequency, TF over GST control).
Take AAACAC: the binding signal was 1.25 fold enrichment (6-mer frequency, TF over GST control) with FLI1; 1.33 fold enrichment (6-mer frequency, TF over GST control) in the experiment with ELK1; 1.24 fold enrichment (6-mer frequency, TF over GST control) with GABPA; 1.33 fold enrichment (6-mer frequency, TF over GST control) in the experiment with ERG; 1.31 fold enrichment (6-mer frequency, TF over GST control) with ELF1; 1.35 fold enrichment (6-mer frequency, TF over GST control) with EHF. Further, the binding signal is 1.3 fold enrichment (6-mer frequency, TF over GST control) with SPI1; 1.27 fold enrichment (6-mer frequency, TF over GST control) in the experiment with SPIB; 1.24 fold enrichment (6-mer frequency, TF over GST control) with ELK3.
On to AATTCC, for which the binding signal with FLI1 is 1.95 fold enrichment (6-mer frequency, TF over GST control); with ELK1, 1.93 fold enrichment (6-mer frequency, TF over GST control); with GABPA, 1.81 fold enrichment (6-mer frequency, TF over GST control); with ERG, 1.96 fold enrichment (6-mer frequency, TF over GST control); in the experiment with ELF1, 1.86 fold enrichment (6-mer frequency, TF over GST control); in the experiment with EHF, 2.05 fold enrichment (6-mer frequency, TF over GST control). The binding signal was 1.89 fold enrichment (6-mer frequency, TF over GST control) in the experiment with SPI1; 2.02 fold enrichment (6-mer frequency, TF over GST control) in the experiment with SPIB; 1.94 fold enrichment (6-mer frequency, TF over GST control) in the experiment with ELK3.
